Laboratory results: PubChem BioAssay (EPA / NIEHS)
Calls of active or inactive are those of the source. How the source made its calls: active means hit-call score of the fitted dose curve at least 0.9, where 1 is the maximum; inactive means score below 0.9.

What follows are compounds tested on Matrix Metallopeptidase 3 (MMP3), MMP3 (gene 4314) (assay: BSK_BF4T_MMP3: BioMAP Diversity Plus: BF4T Assay for Matrix Metallopeptidase 3 (MMP3) Biomarker Activity (AID 2284271)). Conditions: primary human bronchial epithelial cells with fibroblasts.
Description: BSK_BF4T is a cell-based, multiplexed-readout assay that uses bronchial epithelial cells and dermal fibroblasts, a human vascular primary cell, with measurements taken at 24 hours after chemical dosing in a microplate: 96-well plate.BSK_BF4T_MMP3 is an assay component measured in the BSK_BF4T assay. It measures MMP-3 antibody related to regulation of gene expression using ELISA technology.Data from the assay component BSK_BF4T_MMP3 was analyzed at the endpoint, BSK_BF4T_MMP3, in the positive analysis fitting direction relative to DMSO as the negative control and baseline of activity. Using a type of binding reporter, gain or loss-of-signal activity can be used to understand protein changes. To generalize the intended target to other relatable targets, this assay endpoint is annotated to the 'protease' intended target family, where the subfamily is 'matrix metalloproteinase'.
The levels of cell surface (or secreted, indicated by the prefix "s") biomarker endpoints were measured by ELISA. Overt cytotoxicity to cells in confluent adherent cultures (all systems other than the BT system) was assessed by measuring total protein levels using sulforhodamine B (SRB) staining in parallel cultures at the time of biomarker measurements, indicated as SRB endpoints. For proliferation assays for adherent cell types, individual cell types are cultured at sub-confluence and relative cell numbers quantified by SRB staining at time points optimized for each system (48 h: 3C and CASM3C systems; 72 h: BT and HDF3CGF systems; 96 h: SAg system). SRB was performed by staining cells with 0.1% SRB after fixation with 10% TCA and reading wells at 560 nm.Viability and proliferation of PBMC (T cells) was quantified by Alamar Blue reduction for the SAg and BT systems. For PBMC viability (referred to as PBMC Cytotoxicity within the assay endpoint names), cells were plated (75,000/well in a 96-well plate) and then chemical samples added for 1 h before addition of activators, SEB and TSST-1 (20 ng/mL final concentration each). Cells were incubated for 90 h. Then, Alamar Blue (20 uL/well) (Invitrogen, Cat DAL1100) was added for 6 h, and the plates were read with a fluorescence microplate reader at 546/580 nm (excitation/emission). For PBMC proliferation, cells were plated and activated as above but incubated for only 16 h prior to addition of Alamar Blue. Plates were read after 6 h.

Compound | outcome
FC(F)C(F)(F)COCC1CO1 (stereo not given) | inactive
C[Si](C)(C)C(F)(F)C(F)(F)C(F)(F)F | inactive
OC(O)(C(F)C(O)(O)C(F)(F)F)C(F)(F)F | inactive
NCC(F)(F)C(F)(F)C(F)(F)C(F)(F)F | inactive
O=C(Cl)C(F)(F)C(F)(F)C(F)(F)C(=O)Cl | inactive
FC(F)=C(F)C(F)(F)C(F)(F)C(F)(F)C(F)(F)C(F)(F)C(F)(F)F | inactive
O=S(=O)(O)CCC(F)(F)C(F)(F)C(F)(F)C(F)(F)C(F)(F)C(F)(F)F | inactive
FC(F)(F)C(F)(F)C(F)(F)C(F)(F)C(F)(F)C(F)(F)I | inactive
FC(F)(F)COC(OCC(F)(F)F)OCC(F)(F)F | inactive
OCCC(F)(F)C(F)(F)C(F)(F)C(F)(F)F | inactive
